Hits are enriched below; roughly 6.8% of the tested compounds scored in any of these assays.
Spn DPM-DC inh: inhibitors of Streptococcus pneumoniae diphosphomevalonate decarboxylase. purified DPM-DC, PK/LDH coupled NADH fluorescence. calls only at 10 µM. 65,000 tested, 0.49% active. AID 556;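 active means the 320 compounds with the highest percent inhibition in the single-dose primary screen, excluding strongly autofluorescent ones, cut at about 32% in these data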;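 further: kinetic rate of NADH fluorescence loss reporting ADP formed by the decarboxylase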
Spn PMK inh: S. pneumoniae PMK inhibition. purified PMK, PK/LDH-coupled NADH absorbance 340 nm. inhibition, % at 10 µM. 65,000 tested, 0.49% active. AID 539;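 active means top-ranked compounds by inhibition in the single 10 µM screen, taking a fixed number of the strongest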;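 further: 0% = full reaction with DMSO carrier and 100% = background rate without enzyme reaction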
A340 absorber: compounds absorbing at 340 nm | compound absorbance at 340 nm, fold over control | fold change at 10 µM | 65,000 tested, under 10 active;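 active means at 10 µM dose, initial 340 nm absorbance at least 2 fold that of control wells; inactive means change under 2 fold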;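 further: initial absorbance extrapolated from kinetic A340 decline of NADH oxidation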
Autofluor 339: intrinsic fluorescence of library compounds, ex339/em460 – biochemical, MLSMR library, data from DPM-DC assay, artefact control, profiling panel; 65,000 tested, 5.5% active; compound autofluorescence, ex339/em460 nm, NADH buffer; stronger effect = higher value; 1 = no-compound wells, NADH background; fluorescence fold increase at 10 µM; AID 709;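 active means at 10 µM, mean starting fluorescence two-fold or more over control wells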;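 further: signal is the first read of a kinetic run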
Spn MK inh: inhibitors of Streptococcus pneumoniae mevalonate kinase | purified MK, PK/LDH-coupled NADH absorbance 340 nm | inhibition, % at 10 µM | 65,000 tested, 0.48% active | AID 555;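 active means ranked among the strongest by inhibition in the single 10 µM screen, a fixed top-ranked set picked for dose follow-up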
NADH enzymes: blocks coupling enzymes of NAD/NADH assays; coupled PK/LDH NADH assays, four targets; IC50, µM (highest dose often 10 µM), for the others: top-dose inhibition; 65,000 tested, 0.02% active; AID 774;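 active means single-dose screening hits from any of four coupled enzyme assays that gave an IC50 when retested across doses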;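 further: the DPM-DC format reads NADH fluorescence rather than 340 nm absorbance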
Starred values were filed as active, the others as inactive; i = inactive; . = no result shown; + = active, no number; [ ] = dose if it differs, or a comment.

SMILES | Spn DPM-DC inh | Spn PMK inh | A340 absorber | Autofluor 339 | Spn MK inh | NADH enzymes
CC(C)(C)C1=C(C#N)C(c2cc3c(cc2Br)OCO3)C(C#N)=C(N)O1 (configuration not stated) | i | 15 | 0.98 | 1.1 | 10 | 8%
COc1ccc2c(c1)CCc1cc(C(=O)N3CCN(c4ccc(N5CCOCC5)nn4)CC3)sc1-2 | . | 11 | 1 | 2.5* | 15 | 6%
COc1cccc2cc3c(=O)n(-c4ccccc4)nc-3oc12 | + | 4 | 0.97 | 0.29 | 7 | 19%
CCOc1cc(N2CCOCC2)c(OCC)cc1NC(=O)Cc1ccc(OC)c(OC)c1 | i | 26* | 0.99 | 1 | 5 | 10%
O=C(NC12CC3CC(CC(C3)C1)C2)c1cc2nc(-c3ccco3)cc(C(F)(F)F)n2n1 | i | 12 | 1 | 2.9* | 9 | 13%
O=c1cc(-c2ccccc2)c2ccc(O)c(CN3CCCCC3)c2o1 | i | 4 | 1.2 | 2.4* | 2 | 5%
Cc1ccc(CNC(=O)c2cc3c(=O)n4ccccc4nc3n(CC3CCCO3)c2=N)cc1 (configuration not stated) | . | 8 | 1 | 2.4* | 1 | 5%
Cc1ccc(NC(=O)N2CCC(c3nc4c(nnn4Cc4cccc(Cl)c4)c(=O)[nH]3)CC2)cc1 | i | 5 | 1 | 1.1 | 4 | 3%
Cc1cccn2c(=O)c3cc(C(=O)NCc4cccnc4)c(=N)n(C(C)C)c3nc12 | . | 7 | 1.1 | 3.7* | 15 | 11%
O=C1CCCN1CCC1CCN(C2CC(=O)N(c3ccc(Cl)cc3)C2=O)CC1 (configuration not stated) | i | 0 | 1 | 1.1 | 8 | 3%
COCCN(C(=O)CCC(=O)Nc1cccnc1)C(C(=O)NC1CCCCC1)c1ccccc1 (configuration not stated) | i | 14 | 0.96 | 1.1 | 0 | 5%
O=C(NCc1ccccn1)c1coc(=O)c(Br)c1 | . | 7 | 1.2 | 2.4* | 11 | 9%
CCOC(=O)c1sc2nc(NC(=O)c3cccs3)sc2c1C | . | 0 | 1.1 | 2.1* | 0 | 0%
O=C(Cc1ccc(Cl)cc1)Nc1ccc(-c2nnc(-c3ccco3)o2)cc1 | i | 0 | 1.2 | 1.5 | 12 | 12%
Cc1ccc(-c2nn(CC(=O)NCCN3CCOCC3)c(=O)c3ccccc23)cc1 | i | 6 | 1.1 | 1.1 | 3 | 3%
O=C1CC(c2cccs2)c2cc3c(cc2N1)OCCO3 (configuration not stated) | i | 0 | 1 | 1.1 | 7 | 2%
CCOC(=O)CSc1nnc(CNC(=O)c2cccs2)n1-c1cc(C)ccc1C | i | 20 | 0.97 | 1 | 1 | 7%
O=c1c2ccccc2nc(-c2ccccc2)n1CCN1CCOCC1 | i | 11 | 1 | 1.1 | 10 | 7%
CNc1oc(-c2ccc(OCc3ccccc3)cc2)nc1C#N | i | 14 | 1.1 | 1.4 | 12 | 9%
N#Cc1nc(COc2ccccc2Cl)oc1NCc1ccc(F)cc1 | i | 3 | 1 | 1.3 | 3 | 2%
Cc1ccc2cccc(SCC(=O)NCc3ccco3)c2n1 | . | 8 | 1.1 | 3.9* | 8 | 8%
COc1ccc(-c2nc(C#N)c(NCCCN(C)C)o2)cc1OC | . | 16 | 1 | 3.1* | 33 | 8%
Cc1cccc(N=c2oc3cc(O)ccc3cc2C(N)=O)c1 | i | 0 | 1.1 | 3.7* | 6 | 8%
COC(=O)C1=C(C)NC2=C(C(=O)CCC2)C1c1coc2ccccc2c1=O (configuration not stated) | i | 14 | 1.1 | 1.5 | 11 | 8%
CCCCS(=O)(=O)C(=C1Nc2ccccc2N1)S(=O)(=O)CCCC | i | 26* | 1.1 | 1.2 | 13 | 15%
SMILES | Spn DPM-DC inh | Spn PMK inh | A340 absorber | Autofluor 339 | Spn MK inh | NADH enzymes
Cc1cccc(C(=O)NC2CCN(CC(=O)N3CCOCC3)CC2)c1 | i | 10 | 0.99 | 1.1 | 3 | 4%
O=C(Nc1cnn(C23CC4CC(CC(C4)C2)C3)c1)c1cnn2c(C(F)(F)F)cc(-c3ccco3)nc12 | i | 6 | 1 | 1.1 | 12 | 4%
Cc1oc(C(=O)O)cc1COc1ccc2c(C)cc(=O)oc2c1 | i | 1 | 1.1 | 2.1* | 1 | 5%
COc1ccc(CN2CCCCC2c2cccnc2)c(OC)c1C (configuration not stated) | i | 0 | 1 | 1 | 1 | 1%
CCOC(=O)N1CCC(N2C(=O)c3ccccc3C2Nc2ccc3c(C)cc(=O)oc3c2)CC1 (configuration not stated) | . | 10 | 1.1 | 2.5* | 4 | 3%
CCOC(=O)c1cn(CC)c2cc(N3CCCCC3)c(F)cc2c1=O | i | 16 | 1.1 | 2 | 4 | 13%
COC(=O)c1ccccc1NC(=O)C12CCC(C)(C(=O)O1)C2(C)C (configuration not stated) | i | 0 | 1 | 1 | 0 | 1%
CCN(CC)CCOC(=O)c1c(C)oc2ccc(OC)cc12 | i | 14 | 1 | 1.1 | 4 | 7%
CCOCCCn1cnc2c(c1=O)c1nc3ccccc3nc1n2-c1ccc(C)cc1 | i | 12 | 1.1 | 1.2 | 14 | 9%
COc1ccc(NS(=O)(=O)c2cc(-c3nnnn3C)ccc2OC)cc1 | i | 0 | 1 | 1.1 | 11 | 4%
CCOC(=O)c1cc2c(=O)n3ccccc3nc2n(CCOC)c1=NC(=O)C(C)(C)C | . | 12 | 1.1 | 2.3* | 6 | 9%
COC(=O)c1oc2ccc(Br)cc2c1NC(=O)c1ccccc1 | i | 10 | 1.1 | 3.2* | 5 | 12%
CCCCOCCCn1c(-c2ccco2)nc2nc3ccccc3nc21 | . | 8 | 1.1 | 4* | 5 | 7%
CCn1c(=O)c(=O)[nH]c2cc(C(=O)NC3CCCc4ccccc43)ccc21 (configuration not stated) | i | 20 | 1.1 | 1.5 | 16 | 12%
COc1ccc(C2C=C(C)Nc3nc(SC)nn32)cc1 (configuration not stated) | . | 8 | 1 | 5.1* | 8 | 8%
Cc1ccc(CNC(=O)c2cc3c(=O)n4ccccc4nc3n(Cc3ccco3)c2=N)cc1 | . | 6 | 1 | 2.3* | 8 | 7%
Cc1cc(C)c(C#N)c(N2CCCC2)n1 | . | 4 | 1.1 | 3.6* | 15 | 10%
Cc1nnc(SCC(=O)Nc2ncc(Cc3ccc(F)cc3)s2)n1N | i | 44* | 1.1 | 1.2 | 32 | 34%
CCC(=O)Oc1ccc2c(C)c(Cl)c(=O)oc2c1 | . | 0 | 1.1 | 2.2* | 1 | 1%
CCC(=O)N1CCN(c2cc3c(cc2F)c(=O)c(C(=O)O)cn3CC)CC1 | . | 5 | 1.1 | 4.8* | 0 | 3%
Cc1cc(C)c(-n2c(O)c(C=NCCN3CCOCC3)c(=O)[nH]c2=O)c(C)c1 | i | 8 | 1 | 1.1 | 2 | 3%
Cc1ccc2cc3c(nc2c1)N(Cc1ccco1)CC3 | . | 5 | 1.1 | 3.8* | 1 | 3%
CCNC(=O)NC(=O)COC(=O)c1ccccc1SCC(=O)NC(=O)NCC | . | 0 | 1.1 | 2.1* | 23 | 12%
COCCn1cc(C(=O)NCc2cccs2)c2c3ccccc3n(C)c2c1=O | i | 15 | 1 | 3.5* | 11 | 15%
COc1ccc(CCNc2oc(COc3ccc(F)cc3)nc2C#N)cc1 | i | 1 | 1 | 1.1 | 1 | 0%
